Reference: PubChem BioAssay AID1159580 (chemical genetic matrix, 2015)
Out of some 5,500 compounds screened, about 2,000 (36%) were called active. Inconclusive results (about 18%) are left out. Cut-off read from the data, not from the text of the source: active = normalized growth mostly below about 0.91 (no sharp cut-off); inconclusive = no clear call, values can overlap the other calls; inactive = mostly above about 0.92. The list shows a part of the results.

Assay: chemical genetic growth profiling, strain panel (AID 1159580);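 note: tested at 20 µM; growth read once vehicle control cultures reached saturation at 30 °C; 1 = growth at the plate median or of vehicle wells; lower values mean less growth of the strain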
Settings: growth OD

Measured: normalized growth

O=C(O)CCC1NCC2CC1CN1CCCCC21 (configuration not stated)
inactive: S. cerevisiae deletion strains, locus YJR075W, strain HOC1, hits give low values 1.01 | S. cerevisiae deletion strains, locus YKL009W, strain mrt4, hits give low values 1.02 | S. cerevisiae deletion strains, locus YKL068W, hits give low values 1 | S. cerevisiae deletion strains, locus YKL085W, strain MDH1 (second series), hits give low values 1.02 | S. cerevisiae deletion strains, locus YKL085W, strain MDH1, hits give low values 1.02 | S. cerevisiae deletion strains, locus YKL160W, strain elf1, hits give low values 0.974 | S. cerevisiae deletion strains, locus YKL190W, strain CNB1, hits give low values 1 | S. cerevisiae deletion strains, locus YKR001C, strain vps1, hits give low values 0.995 | S. cerevisiae deletion strains, locus YKR026C, strain gcn3, hits give low values 0.982 | S. cerevisiae deletion strains, locus YKR091W, strain srl3, hits give low values 0.97 | S. cerevisiae deletion strains, locus YLL001W, strain dnm1, hits give low values 0.954 | S. cerevisiae deletion strains, locus YLL026W, hits give low values 0.98 | S. cerevisiae deletion strains, locus YLL041C, strain sdh2, hits give low values 0.987 | S. cerevisiae deletion strains, locus YLR027C, strain aat2, hits give low values 0.992 | S. cerevisiae deletion strains, locus YLR039C, strain RIC1, hits give low values 0.998 | S. cerevisiae deletion strains, locus YLR058C, strain SHM2, hits give low values 1.01 | S. cerevisiae deletion strains, locus YLR102C, strain apc9, hits give low values 0.99 | S. cerevisiae deletion strains, locus YLR113W, strain HOG1, hits give low values 0.983 | S. cerevisiae deletion strains, locus YLR221C, strain rsa3, hits give low values 0.968 | S. cerevisiae deletion strains, locus YLR258W, strain gsy2, hits give low values 0.992 | S. cerevisiae deletion strains, locus YLR262C, strain YPT6 (second series), hits give low values 0.958 | S. cerevisiae deletion strains, locus YLR262C, strain YPT6, hits give low values 0.97 | S. cerevisiae deletion strains, locus YLR268W, strain sec22, hits give low values 0.988 | S. cerevisiae deletion strains, locus YLR320W, strain mms22, hits give low values 0.962 | S. cerevisiae deletion strains, locus YLR330W, strain CHS5, hits give low values 1.01 | S. cerevisiae deletion strains, locus YLR342W, strain FKS1 (second series), hits give low values 1.05 | S. cerevisiae deletion strains, locus YLR342W, strain FKS1, hits give low values 0.981 | S. cerevisiae deletion strains, locus YLR357W, strain rsc2, hits give low values 0.971 | S. cerevisiae deletion strains, locus YLR370C, strain arc18, hits give low values 0.978 | S. cerevisiae deletion strains, locus YLR371W, strain rom2, hits give low values 0.998 | S. cerevisiae deletion strains, locus YLR384C, strain iki3, hits give low values 0.969 | S. cerevisiae deletion strains, locus YLR418C, strain cdc73, hits give low values 0.923 | S. cerevisiae deletion strains, locus YML016C, strain PPZ1, hits give low values 1 | S. cerevisiae deletion strains, locus YML032C, strain rad52, hits give low values 1 | S. cerevisiae deletion strains, locus YML120C, strain ndi1, hits give low values 0.956 | S. cerevisiae deletion strains, locus YML124C, strain tub3, hits give low values 0.997 | S. cerevisiae deletion strains, locus YMR058W, strain fet3, hits give low values 0.969 | S. cerevisiae deletion strains, locus YMR078C, strain ctf18, hits give low values 1 | S. cerevisiae deletion strains, locus YMR125W, strain sto1, hits give low values 0.962 | S. cerevisiae deletion strains, locus YMR129W, hits give low values 0.989 | S. cerevisiae deletion strains, locus YMR205C, strain PFK2, hits give low values 0.964 | S. cerevisiae deletion strains, locus YMR223W, strain ubp8, hits give low values 1.02 | S. cerevisiae deletion strains, locus YMR231W, strain pep5, hits give low values 0.985 | S. cerevisiae deletion strains, locus YMR263W, strain SAP30, hits give low values 0.998 | S. cerevisiae deletion strains, locus YMR307W, strain GAS1, hits give low values 1.07 | S. cerevisiae deletion strains, locus YNL067W, strain RPL9B, hits give low values 0.999 | S. cerevisiae deletion strains, locus YNL071W, strain lat1, hits give low values 0.991 | S. cerevisiae deletion strains, locus YNL128W, strain TEP1, hits give low values 1.02 | S. cerevisiae deletion strains, locus YNL153C, strain GIM3, hits give low values 0.989 | S. cerevisiae deletion strains, locus YNL183C, strain NPR1, hits give low values 0.938 | S. cerevisiae deletion strains, locus YNL209W, strain ssb2, hits give low values 0.984 | S. cerevisiae deletion strains, locus YNL233W, strain BNI4, hits give low values 1.01 | S. cerevisiae deletion strains, locus YNL248C, strain rpa49, hits give low values 0.998 | S. cerevisiae deletion strains, locus YNL250W, strain rad50, hits give low values 1.01 | S. cerevisiae deletion strains, locus YNL271C, strain bni1, hits give low values 1 | S. cerevisiae deletion strains, locus YNL298W, strain CLA4, hits give low values 0.997 | S. cerevisiae deletion strains, locus YNL307C, strain MCK1, hits give low values 1 | S. cerevisiae deletion strains, locus YNL322C, strain KRE1 (second series), hits give low values 0.97 | S. cerevisiae deletion strains, locus YNL322C, strain KRE1, hits give low values 1.01 | S. cerevisiae deletion strains, locus YNR049C, strain mso1, hits give low values 0.971 | S. cerevisiae deletion strains, locus YNR052C, strain pop2, hits give low values 1 | S. cerevisiae deletion strains, locus YOL006C, strain TOP1, hits give low values 1.04 | S. cerevisiae deletion strains, locus YOL012C, strain htz1 0.732 | S. cerevisiae deletion strains, locus YOL147C, strain pex11, hits give low values 1 | S. cerevisiae deletion strains, locus YOR001W, strain rrp6, hits give low values 1.01 | S. cerevisiae deletion strains, locus YOR061W, strain CKA2, hits give low values 1 | S. cerevisiae deletion strains, locus YOR069W, strain VPS5, hits give low values 1 | S. cerevisiae deletion strains, locus YOR070C, strain gyp1, hits give low values 0.973 | S. cerevisiae deletion strains, locus YOR080W, strain dia2, hits give low values 0.964 | S. cerevisiae deletion strains, locus YOR083W, strain WHI5, hits give low values 0.965 | S. cerevisiae deletion strains, locus YOR106W, strain vam3, hits give low values 0.968 | S. cerevisiae deletion strains, locus YOR136W, strain idh2, hits give low values 0.998 | S. cerevisiae deletion strains, locus YOR144C, strain elg1, hits give low values 0.988 | S. cerevisiae deletion strains, locus YOR184W, strain ser1, hits give low values 1.04 | S. cerevisiae deletion strains, locus YOR231W, strain MKK1, hits give low values 1.04 | S. cerevisiae deletion strains, locus YOR265W, strain rbl2, hits give low values 0.977 | S. cerevisiae deletion strains, locus YOR270C, strain vph1, hits give low values 0.951 | S. cerevisiae deletion strains, locus YOR290C, strain snf2, hits give low values 0.916 | S. cerevisiae deletion strains, locus YOR316C, strain cot1, hits give low values 0.992 | S. cerevisiae deletion strains, locus YPL051W, strain arl3, hits give low values 0.982 | S. cerevisiae deletion strains, locus YPL055C, strain LGE1, hits give low values 0.99 | S. cerevisiae deletion strains, locus YPL078C, strain atp4, hits give low values 0.983 | S. cerevisiae deletion strains, locus YPL106C, strain sse1, hits give low values 0.946 | S. cerevisiae deletion strains, locus YPL240C, strain hsp82, hits give low values 0.974 | S. cerevisiae deletion strains, locus YPL241C, strain CIN2, hits give low values 0.995 | S. cerevisiae deletion strains, locus YPL256C, strain CLN2, hits give low values 1.02 | S. cerevisiae deletion strains, locus YPR119W, strain clb2, hits give low values 0.991 | S. cerevisiae deletion strains, locus YPR141C, strain kar3, hits give low values 0.987 | S. cerevisiae deletion strains, locus YPR163C, strain tif3, hits give low values 0.983 | S. cerevisiae deletion strains, locus YPR167C, strain met16, hits give low values 0.981 | S. cerevisiae deletion strains, strain wtn01, hits give low values 0.999 | S. cerevisiae strains, strain wild type, hits give low values 1.01
